Source: PubChem BioAssay (Buhrlage Lab, Dana-Farber Cancer Institute and Novartis Institutes for BioMedical Research (Cambridge, Mass))
USP17 block – human USP17-like deubiquitinase inhibition; A8MUK1; purified USP17, Ub-rhodamine cleavage fluorescence, 3 h; inhibition, % at 50 µM; 47,000 compounds, 6.5% hits
OTUD3 inh – human OTUD3 deubiquitinase inhibition; purified OTUD3, Ub-rhodamine fluorescence, 2 h; inhibition, % at 25 µM; 47,000 compounds, 0.7% hits; AID 1645858
USP28 block – inhibitors of human USP28 deubiquitinase; purified USP28, Ub-rhodamine cleavage fluorescence, 30 min; inhibition, % at 25 µM; 47,000 compounds, 3% hits; Q96RU2
USP30 block – inhibitors of human USP30 deubiquitinase; inhibition, % at 25 µM; AID 1645860; Q70CQ3; 47,000 compounds, 5.3% hits; purified USP30, Ub-rhodamine cleavage fluorescence
Target sequence (Q70CQ3 whole entry, looked up): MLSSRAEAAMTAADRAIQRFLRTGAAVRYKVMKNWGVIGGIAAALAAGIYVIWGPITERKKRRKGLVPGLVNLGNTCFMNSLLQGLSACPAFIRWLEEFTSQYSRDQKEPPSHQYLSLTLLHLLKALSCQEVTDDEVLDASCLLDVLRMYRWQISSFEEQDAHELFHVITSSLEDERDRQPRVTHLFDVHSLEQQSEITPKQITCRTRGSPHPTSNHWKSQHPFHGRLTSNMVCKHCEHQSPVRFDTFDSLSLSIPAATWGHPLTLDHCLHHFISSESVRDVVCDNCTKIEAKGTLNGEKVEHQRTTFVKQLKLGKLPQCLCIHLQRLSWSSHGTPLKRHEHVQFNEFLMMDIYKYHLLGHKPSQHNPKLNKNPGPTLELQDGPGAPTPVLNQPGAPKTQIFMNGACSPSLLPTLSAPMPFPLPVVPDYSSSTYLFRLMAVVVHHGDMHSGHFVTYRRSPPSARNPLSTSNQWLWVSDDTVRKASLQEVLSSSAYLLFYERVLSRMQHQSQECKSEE
* hit, by the source's call; i = inactive; nt = not tested or not shown. Shown are actives, neighbours in structure and some others; about 11% of the full set was active somewhere. Cut-off read from the data, not from the text of the source: active = inhibition above about 30%; inactive = the rest.

SMILES	USP17 block	OTUD3 inh	USP28 block	USP30 block
CCC(=O)N1CCCC1c1nc2ccccc2n1Cc1ccc(F)cc1 (centres undefined)	3	14	7	20
CCN1CCc2nc(NC(=O)COc3cc(C(C)C)ccc3C)sc2C1	-12	-4	8	-26
CC(C)(C)c1ccc(C(=O)Nc2ccc(O)c(-c3nc4cnccc4o3)c2)cc1	2	0	-5	-2
COc1cccc(N2C(=O)CN(S(C)(=O)=O)CC2(C)C(=O)NC2CCCC2)c1 (centres undefined)	11	4	0	11
O=C(Nc1ccc2c(c1)OCCO2)c1cccc2nc3ccccc3nc12	41*	31*	30	75*
CCCc1nc2c(c(=O)n1CC(=O)NCC1CCCO1)CCN(Cc1ccccc1)C2 (centres undefined)	0	11	0	-10
CS(=O)(=O)c1ccc2nc(N(Cc3cccnc3)C(=O)c3ccc4ccccc4c3)sc2c1	53*	21	20	52*
Cc1cccc(NC(=O)NCCN2CCc3ccccc3C2)c1	-1	-3	-1	0
COc1ccc(NC(=O)CN2C(=O)c3ccccc3Sc3ccc(C(=O)N4CCCC4)cc32)cc1OC	55*	16	14	24
Cc1cc(C)nc(C2CN(C(=O)c3ccc4n[nH]nc4c3)CCO2)n1 (centres undefined)	6	8	2	10
CCC(C(=O)Nc1ncc2c(n1)CC(c1ccc(F)cc1)CC2=O)c1ccccc1 (centres undefined)	20	21	32*	34*
COc1cc(Cl)ccc1Nc1ncc(C(=O)Nc2ccc3c(c2)OCO3)c2ccccc12	15	19	16	7
CCN(CC)c1ncc2c(n1)CCC(C(=O)N1CCCC1)C2 (centres undefined)	0	9	45*	12
COc1ccc(C(=O)C(C)OC(=O)c2cccc(S(=O)(=O)Nc3cc([N+](=O)[O-])ccc3OC)c2)c(OC)c1 (centres undefined)	7	0	18	31*
COc1ccc(Nc2nc(Nc3cccc(Cl)c3)nc3nccnc23)cc1	-118	-184	-185	i
Cc1cnc(C(=O)N2CCOCC(Cc3ccc4[nH]ncc4c3)C2)cn1 (centres undefined)	5	-5	10	21
CC(C)CNC(=O)C1Cn2ccnc2C2(CCN(C(=O)Nc3ccccc3Cl)CC2)O1 (centres undefined)	-2	-4	0	-5
CC(C)C(NS(=O)(=O)c1ccccc1)C(=O)OCC(=O)Nc1ccc2c(c1)OCO2 (centres undefined)	-14	13	8	1
Cc1ccccc1NC(=O)Cn1cnc2c(c(C)c(C)n2-c2ccccc2)c1=O	8	1	-1	7
Cc1ccc(C(=O)Nc2ncc3c(Cl)cccc3n2)cc1	31*	7	24	33*
CC(=O)N1c2ccccc2NC2=C(C(=O)CC(c3ccc(C(C)(C)C)cc3)C2)C1c1cccnc1 (centres undefined)	-115	-39	-21	-23
COc1ccc(C)cc1NC(=O)CN1C(=O)C2CCCC2=Nc2ccccc21 (centres undefined)	82*	35*	22	77*
COc1cccc(NC(=O)c2ccc(-c3csc(C)n3)cc2)c1	8	-9	60*	7
CCS(=O)(=O)N1CCC2(CCN(Cc3ccc(Cl)cc3)C2)C1 (centres undefined)	-3	11	6	10
Cc1ccc(C)c(NC(=O)NCCc2cn(C)c3ncccc23)c1	37*	5	17	18
SMILES	USP17 block	OTUD3 inh	USP28 block	USP30 block
O=C(NC1CC1)c1ccc(-c2ccc(N3CCCCC3)nc2)cc1	48*	0	3	16
Cc1oc2ccc(NS(=O)(=O)c3ccc(F)cc3)cc2c1C(=O)OCc1ccccc1	6	7	60*	26
O=C(NCc1cccnc1)c1c2c(NCC3CC3)ncnc2n2ccccc12	31*	-25	-30	-108
O=C(CN1C(=O)c2ccccc2Sc2ccc(C(=O)N3CCCC3)cc21)Nc1ccccc1Cl	52*	-2	38*	-140
CC(=O)Nc1cccc(NC(=O)c2sc3nc(-c4ccccc4)cn3c2C)c1	47*	0	nt	nt
CC(=O)Nc1ccc(-n2cnc(C(=O)N3CCN(c4ccc(F)cc4)CC3)c2)nc1	-1	-10	-10	-13
Cc1cc2cccc(C)c2nc1SCC(=O)NCc1ccccc1	29	10	20	47*
Cc1ccc(-c2nccn3cc(C(=O)NCCc4ccccn4)nc23)cc1	-17	-8	-11	-27
Cc1ccc(NS(=O)(=O)c2ccc3c(c2)C(=O)N(C)c2ncccc2O3)cc1	15	9	15	11
CC1(C(=O)NC2CCCCC2)Cn2c(cc3sccc32)C(=O)N1Cc1ccccn1 (centres undefined)	14	15	13	25
CC[C@H](C)C[C@H]1CC[C@](O)([C@](C)(O)C(=O)N[C@@H]2C(=O)N3NCCC[C@@H]3C(=O)N(O)[C@@H](C)C(=O)NCC(=O)N3NCCC[C@H]3C(=O)N(O)[C@H](C)C(=O)O[C@H]2C(C)C)O[C@@H]1C	41*	73*	48*	61*
Cc1c(CN2CCC(C(=O)Nc3cccc(-c4cccc(F)c4)c3)CC2)cnn1C	-4	-10	23	31*
O=S1(=O)CCN(CC2CCCO2)c2c(Oc3ccc(F)cc3)nc(F)c(Cl)c21 (centres undefined)	34*	3	14	11
